Hits are enriched below; roughly 12% of the tested compounds scored in any of these assays.
Pf growth 96h – P. falciparum growth inhibition at 96 hour, primary screen for plastid delayed-death inhibitors; 320,000 tested, 6.9% active; Potency, µM (top dose mostly 28.7 µM), inactives show at the top dose activity change, negative = inhibition, usual class: inhibitors; AID 504834; P. falciparum luciferase reporter growth, 96 h; also: % is scaled to controls: 0 for no effect and ±100 for the full control effect
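Two parasite generations (96 h, 37 C, 5% CO2) of compound exposure in infected erythrocytes (0.05% parasitemia, 2% hematocrit). Luciferase-reporter P. falciparum; decreased luminescence indicates inhibited growth, aimed at apicoplast-acting delayed death.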
Pf growth 48h – P. falciparum growth inhibition at 48 hours (one generation) | P. falciparum luciferase growth in erythrocytes, 48 h | Potency, µM (top dose mostly 28.7 µM), inactives show at the top dose activity change, negative = inhibition, hits mostly inhibitors | 310,000 tested, 5.9% active | AID 504832; also: % is scaled to controls: 0 for no effect and ±100 for the full control effect
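Parasite viability was followed by luminescence of a genomically integrated firefly luciferase. Cultures held 0.1% parasitemia at 2% hematocrit (final), incubated under 5% CO2 at 37 C.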
HCV inhibitor – blocks hepatitis C virus | Potency, µM (top dose mostly 41.8 µM), without a hit: top-dose activity change, negative = inhibition, hits mostly inhibitors | 340,000 tested, 3.4% active | AID 651820 | Huh7.5.1 HCVcc-Cre infection, luciferase reporter, 44 h; also: % is scaled to controls: 0 for no effect and ±100 for the full control effect
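Compounds are dispensed onto cells plated 4 h earlier at 1,000 per well, with HCVcc-Cre virus (about 0.5 moi) added next. Following 44 h of culture, luminescent signal is measured for 15 sec after 15 min with substrate at room temperature.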
AMA1 RON2 block – inhibitors of Plasmodium falciparum AMA1-RON2 interaction | Potency, µM (series often up to 58.2 µM), inactives show at the highest dose activity change, negative = inhibition, most hits filed as inhibitors | AlphaScreen AMA1-biotinylated RON2 peptide binding | 360,000 tested, 0.2% active;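 also: 0% = vehicle wells and -100% = peptide control; nearly all actives have a fitted effect of over 45% in size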
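AMA1 (3D7) with his tag at 25 nM final met compounds first, then biotinylated RON2 peptide at 25 nM; detection used donor plus acceptor beads, 10 µg/mL apiece, read by AlphaScreen after 30 min at room temperature.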
NS1 function inh – blocks influenza NS1 protein function | Potency, µM (highest dose often 46.1 µM), for the others: at the highest dose activity, positive = more growth | 270,000 tested, 0.4% active | AID 2326; calls by dose curve; also: actives are rising curves; nearly all actives have a fitted effect of over 50% in size
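A cell-based growth assay was used: compounds that relieve NS1-induced slow growth of budding yeast raise OD600. Assay medium was yeast nitrogen base with ammonium sulphate and -URA supplement, pH 6.0, with 2% galactose.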
SARS PLpro yeast – inhibitors of SARS-CoV papain-like protease in yeast; S. cerevisiae expressing SARS-CoV PLpro, growth rescue; Potency, µM (highest dose often 32.9 µM), without a hit: top-dose activity, positive = growth rescue, usual class: activators; 330,000 tested, 0.19% active; calls by dose curve; also: 0% is about no effect; nearly all actives have a fitted effect of over 55% in size
Active calls of the source: *; ? = inconclusive; · = no result shown; [ ] = another dose, or the depositor's remark. Unless noted, calls follow the shape of the dose curve; as a rule, active = well fitted curve in the direction sought with a large enough effect; inconclusive = small, poorly fitted or top-dose-only effect, or another doubt; inactive = no such curve, though single readings can be large; an effect the other way counts as inactive or inconclusive. Potency is read from the fitted curve at half-maximal effect.

SMILES | Pf growth 96h | Pf growth 48h | HCV inhibitor | AMA1 RON2 block | NS1 function inh | SARS PLpro yeast
COc1ccccc1N(C(C)=O)c1nc(C)cc(C)c1C#N | 9.3µM* | -19% | 9% | -4% | 9% | 11%
COCCCNC(=S)N1CCN(c2nc(-c3ccccc3)cs2)CC1 | ? | -7% | 13µM* | -10% | 3% | -5%
O=C(NC1CC(=O)N(c2ccc3c(c2)OCCO3)C1)N1CCC(O)CC1 (stereo unspecified) | -1% | ? | 20% | -3% | · | 2%
COc1ccc(-c2nnn(Cc3ccccc3)n2)cc1OC | 38% | -5% | -27% | 10% | -34% | 5%
O=c1cc(-c2ccc(Cl)cc2)[nH]c2ccccc12 | 2.1µM* | 1.5µM* | -1% | 7% | -6% | -1%
CC(=O)O[C@H]1C(=O)[C@]2(C)[C@H]([C@H](OC(=O)c3ccccc3)[C@]3(O)C[C@H](OC(=O)[C@H](O)[C@@H](NC(=O)c4ccccc4)c4ccccc4)C(C)=C1C3(C)C)[C@]1(OC(C)=O)CO[C@@H]1C[C@@H]2O | · | · | 6.3µM* | -6% | · | ·
O=Cc1cccn1-c1c(C(=O)O)cnn1-c1ccccc1 | 10µM* | 16% | -2% | 1% | · | -2%
CCN(CC)C(=O)[C@H]1C[C@H](CC(=O)NCCN2CCOCC2)C(=O)N2CCc3c([nH]c4cc(CCC(=O)N(C)C)ccc34)[C@]12C | · | · | 7% | 15% | · | 2%
C/C(=N\NC(=O)c1ccc(NS(=O)(=O)c2cccs2)cc1)c1ccccn1 | 12µM* | ? | ? | 56% | ? | -1%
COc1ccc(-c2c(C)oc3c(CN4CCN(C)CC4)c(O)ccc3c2=O)cc1 | ? | -5% | 17% | 2% | -2% | -1%
CC(c1cc2ccccc2s1)N(O)C(N)=O (stereo unspecified) | 0.38µM* | 7% | · | · | · | 1%
O=C(c1cccc([N+](=O)[O-])c1)C12CN3CN(CN(C3)C1)C2 | 57% | ? | 15% | -2% | · | 0%
OCC1OC(n2cnc3c(NCc4ccccc4O)ncnc32)C(O)C1O (stereo unspecified) | · | · | -14% | -15% | · | ·
COc1cc2nc(CN3CCN(S(=O)(=O)c4ccc(C)c(C)c4)CC3)[nH]c(=O)c2cc1OC | ? | 9.3µM* | 8% | 3% | · | 1%
CC(=O)n1cc([C@@H]2C=C(C(=O)N3CCN(Cc4ccc5c(c4)OCO5)CC3)O[C@H](OCCCCO)C2)c2ccccc21 | 12µM* | ? | ? | -9% | -6% | 1%
CCC1CCCCN1Cc1c(O)ccc2c(=O)c(-c3ccccc3OC)coc12 (stereo unspecified) | · | · | -3% | -2% | · | ·
CC(=O)N(c1cccc(Cl)c1)c1nc(C)cc(C)c1C#N | 11% | 9% | 10% | -3% | 3% | -1%
COc1cc(CNS(=O)(=O)c2ccc3c(c2)CC(C)N3C(=O)C2CCC2)cc(OC)c1OC (stereo unspecified) | ? | -29% | 10µM* | -4% | -5% | 2%
CCn1c(COc2ccccc2C)nnc1SCC(=O)N1CCN(c2ccccc2)CC1 | ? | 10µM* | ? | -12% | -9% | -5%
COC(=O)C1=C(C)NC(=S)NC1c1ccc(-c2cc(Cl)ccc2Cl)o1 (stereo unspecified) | ? | 12µM* | ? | 21% | 1% | -2%
N#CC(C#N)=C(C#N)c1ccc(Nc2ccccc2)cc1 | 12µM* | 13% | 19% | 5% | -74% | -7%
Cn1cnnc1SCC(=O)Nc1ncc([N+](=O)[O-])s1 | · | · | -8% | 7% | · | -4%
COc1ccc(OCC(O)CN2CCNCC2)cc1 (stereo unspecified) | 0% | 15% | -16% | 11% | 15% | 0%
Cc1cccc(OC(C)C(=O)Nc2ccc3c(c2)OCCO3)c1 (stereo unspecified) | · | · | 8% | -7% | · | ·
CN1C(=O)N(C)C(=O)C2(Cc3cc(NC(=O)c4ccccc4)ccc3N3CCCC32)C1=O (stereo unspecified) | 10µM* | 9.3µM* | 8% | -3% | 10% | 1%
SMILES | Pf growth 96h | Pf growth 48h | HCV inhibitor | AMA1 RON2 block | NS1 function inh | SARS PLpro yeast
CC1(C(=O)NS(=O)(=O)c2ccc(Cl)cc2)CCN1C(=O)C/C=C/c1ccccc1 (stereo unspecified) | · | · | · | 35% | · | ·
Cc1cccc(NC(=O)Cn2c(O)c(N=NC(N)=S)c3ccccc32)c1 | 15µM* | -10% | ? | 33% | 3% | 1%
Cc1ccc(/C=C/C(=O)c2ccc([N+](=O)[O-])o2)cc1 | -9% | ? | 0.56µM* | -3% | · | 0%
O=C1CCCC2=C1C1O[C@](CCCCN3C(=O)c4ccccc4C3=O)(Cc3ccccc31)O2 | ? | ? | · | · | -45% | 3%[6.58 µM]
CNC(=O)Oc1ccc2c(c1)[C@]1(C)CCN(C)C1N2C (stereo partly specified) | 15µM* | 13µM* | -9% | -5% | · | ·
O=C1N(c2cccc(Cl)c2)C(c2cccnc2)N2CCCN12 (stereo unspecified) | 13µM* | 5% | 5% | 7% | · | 1%
Cc1ccc(C)c(OCCCCn2ccnc2)c1 | 13µM* | · | ? | -4% | -46% | -7%
CCN(CC)C(=O)c1ccc(-c2nnc(Nc3cccc(O)c3)c3ccccc23)cc1 | -13% | 2.9µM* | 2% | -4% | -22% | -3%
Oc1c(Cl)cc(Cl)cc1CN1CCN(Cc2ccccc2)CC1 | 0.74µM* | 1.2µM* | 3% | -19% | -14% | -4%
Cc1cc(C)n(-c2nnc(N3CCN(c4ccc(F)cc4)CC3)nn2)n1 | 0.37µM* | ? | -11% | -6% | · | -1%
Cc1sc2nc(SC3CCOC3=O)n(Cc3ccccc3)c(=O)c2c1C (stereo unspecified) | 33% | 10% | 5% | -12% | 5% | -2%
CN(C)c1ccc(/C=C/[N+](=O)[O-])cc1 | 0% | 19% | 10% | -7% | -52% | -59%
O=P(CCCO)(Cc1ccccc1)Cc1ccccc1 | 7% | 10% | -4% | -7% | 4% | 2%
O=C1COc2ccc(S(=O)(=O)Nc3cccc(Cl)c3)cc2N1 | -13% | 11% | 12% | 6% | 18% | -1%
COc1ccc(Cl)cc1NC(=O)C1CCN(C(=O)C2CC(=O)N(c3ccc(C)cc3)C2)CC1 (stereo unspecified) | 235% | 0% | -25% | -5% | -2% | -16%
Cc1cc(NC(=O)C2CCCC2)n(-c2nc3ccccc3[nH]2)n1 | 10µM* | 8.3µM* | 5% | 46% | -4% | 4%
Cc1cccc(Cl)c1NC(=S)N1CCN(c2ccc([N+](=O)[O-])cn2)CC1 | 1.7µM* | 1.7µM* | ? | 2% | 2% | 2%

Screening results as filed in PubChem.
